Compound activity (PubChem)
Cycloheximide cs: counter-screen for Shiga toxin inhibitors: cycloheximide protein synthesis inhibition; cell reporter, cycloheximide protein synthesis inhibition counterscreen; max response, %; 300,000 compounds, 12% hits; AID 2314; in the data active = max response mostly above about 13%, no sharp cut-off; inactive = mostly below about 14%; note: read at 38.3 µM for the half of the compounds with a filed dose
Vaccinia mCherry: inhibitors of vaccinia virus infection (mCherry reporter signal). Vaccinia virus mCherry reporter infection, fluorescence. 310,000 compounds, 0.63% hits. AID 720579. Potency, µM (highest dose often 36.5 µM), hits mostly inhibitors; calls by dose curve; tested in A549 cells; note: nearly all actives have a fitted effect of over 35% in size
Shiga toxin inh: inhibitors of Shiga toxin in Vero cells | Vero cells, Shiga toxin protein synthesis inhibition reporter | inhibition, % at 38.7 µM | 290,000 compounds, 9.2% hits | AID 2315; in the data active = inhibition mostly above about 28%, no sharp cut-off; inactive = mostly below about 43%
Marburg entry inh: Marburg virus entry inhibition. 300,000 compounds, 1.8% hits. Marburg virus pseudotyped entry inhibition, cell reporter. Potency, µM (doses to about 37.8 µM), actives largely listed as inhibitors; calls by dose curve; tested in HEK293 cells
Lassa entry inh: blocks Lassa virus binding to or entry into cells; Lassa virus pseudotype entry inhibition, cell reporter; Potency, µM (top dose mostly 37.9 µM), most hits filed as inhibitors; 300,000 compounds, 1.2% hits; AID 540256; calls by dose curve; tested in HEK293 cells; note: nearly all actives have a fitted effect of over 50% in size
Vaccinia Venus: inhibitors of vaccinia virus (Venus reporter). Vaccinia virus Venus reporter expression, fluorescence. Potency, µM (series often up to 36.5 µM), usual class: inhibitors. 330,000 compounds, 0.46% hits. AID 720580; calls by dose curve; tested in A549 cells; note: nearly all actives have a fitted effect of over 30% in size
A number is an active result. Many of the other results were omitted from the sample, so hits are more common in it than they were.

`Cc1cccc(N2CCN(C(=O)c3cccc(-n4c(C)nc5cccnc54)c3)CC2C)c1` (centres undefined) gave Vaccinia mCherry inactive, Lassa entry inh inconclusive and Vaccinia Venus inactive.
`Cc1ccc(-c2cc(-c3ccccc3C)[nH]n2)c(O)c1` gave Cycloheximide cs 39.8, Shiga toxin inh 42.2, Marburg entry inh inconclusive, Lassa entry inh inconclusive and Vaccinia Venus inconclusive.
`O=C1OCCC1Sc1nnc(-c2ccc(Br)cc2)o1` (centres undefined) gave Cycloheximide cs inactive, Shiga toxin inh inactive, Marburg entry inh inconclusive, Lassa entry inh inconclusive and Vaccinia Venus inactive.
Screening O=C(Nc1ccc(N2CCCC2=O)cc1)c1cccc(F)c1 returned Cycloheximide cs 39, Vaccinia mCherry inactive, Shiga toxin inh 76, Marburg entry inh inconclusive, Lassa entry inh inactive and Vaccinia Venus inactive.
Screening COc1ccccc1NC(=O)c1nnn(-c2ccc(F)cc2)c1C returned Vaccinia mCherry inactive, Marburg entry inh inconclusive, Lassa entry inh inactive and Vaccinia Venus inactive.
Cc1ccc(C(=O)NC(O)C(Cl)Cl)cc1 (centres undefined) was read as Cycloheximide cs inactive, Vaccinia mCherry inactive, Shiga toxin inh inactive, Marburg entry inh inactive, Lassa entry inh inactive and Vaccinia Venus inactive.
Screening CCCc1ccc(OCc2ccc(C(=O)N3CCCC3)o2)cc1 returned Cycloheximide cs 22, Vaccinia mCherry inactive, Shiga toxin inh 149, Marburg entry inh inconclusive, Lassa entry inh inactive and Vaccinia Venus inactive.
`Cc1ccc(C(=O)Nc2ccc(N3CCCC3)cc2)cc1` gave Cycloheximide cs 26, Vaccinia mCherry inactive, Shiga toxin inh 69, Marburg entry inh inactive, Lassa entry inh inactive and Vaccinia Venus inactive.
For COc1ccc(Cn2c(=S)[nH]c3cc(C(=O)N4CCN(c5ccccc5)CC4)ccc3c2=O)cc1 the results were Cycloheximide cs inactive, Vaccinia mCherry inactive, Shiga toxin inh inactive, Marburg entry inh inactive, Lassa entry inh inactive and Vaccinia Venus inactive.
Screening Cc1ccc(NC(=S)Nc2ccc(S(=O)(=O)N3CCOCC3)cc2)cc1S(=O)(=O)N1CCOCC1 returned Cycloheximide cs inactive, Vaccinia mCherry inactive, Shiga toxin inh inactive, Marburg entry inh inactive, Lassa entry inh 11µM and Vaccinia Venus inactive.
`CCCOC(=O)c1ccc(NC(=O)CCOc2ccccc2)cc1` gave Cycloheximide cs 13, Shiga toxin inh inactive, Marburg entry inh inactive and Lassa entry inh inactive.
COc1cc(/C=C/[N+](=O)[O-])ccc1O was read as Cycloheximide cs inactive, Vaccinia mCherry inactive, Shiga toxin inh inactive, Marburg entry inh inactive, Lassa entry inh inactive and Vaccinia Venus inactive.
Cc1ccc(C)c(NC(=O)c2ccccc2NS(=O)(=O)c2cc([N+](=O)[O-])ccc2C)c1 was read as Cycloheximide cs inactive, Shiga toxin inh inactive, Marburg entry inh 4.1µM and Lassa entry inh inconclusive.
`CC(CN1CCOCC1)OC(=O)c1ccccc1Cl` (centres undefined) gave Cycloheximide cs 10.1, Vaccinia mCherry inactive, Shiga toxin inh inactive, Marburg entry inh inconclusive, Lassa entry inh inactive and Vaccinia Venus inactive.
For c1cc(CN2CCCCC2)cc(OCCCNc2nc3ccccc3s2)c1 the results were Vaccinia mCherry inactive, Marburg entry inh 12µM, Lassa entry inh 16µM and Vaccinia Venus inactive.
`COc1c(Cl)cc(Cl)cc1/C=C(\C#N)c1nc2ccccc2[nH]1` gave Vaccinia mCherry inactive, Lassa entry inh inactive and Vaccinia Venus inactive.
`COc1ccc(CNC(=O)Cn2cccc2C(=O)c2ccccc2)cc1` gave Cycloheximide cs 34.1 and Shiga toxin inh 40.3.
Cc1ccc(CCNC(=O)c2cc(-c3ccccc3)n[nH]2)cc1 was read as Vaccinia mCherry inactive, Lassa entry inh inactive and Vaccinia Venus inactive.
For COc1nc(SCC(=O)Nc2ccccc2Cl)nc(N(C)C)n1 the results were Cycloheximide cs 18.3, Vaccinia mCherry inactive, Shiga toxin inh inactive, Marburg entry inh inconclusive, Lassa entry inh inactive and Vaccinia Venus inactive.
For CCOC(=O)Cc1csc(NC(=O)c2sc3nc4cc(C)ccc4cc3c2N)n1 the results were Cycloheximide cs inactive, Vaccinia mCherry inactive, Shiga toxin inh inactive, Marburg entry inh inconclusive, Lassa entry inh inactive and Vaccinia Venus inactive.
Screening CCCNC(=O)C(=O)Nc1ccc(N(C)C)cc1 returned Cycloheximide cs 31, Shiga toxin inh 68, Marburg entry inh inconclusive, Lassa entry inh inactive and Vaccinia Venus inactive.
`Cc1ccc(NC(=O)COc2ccc3c(c2)OCO3)c(C)c1` gave Vaccinia mCherry inactive, Marburg entry inh inactive, Lassa entry inh inactive and Vaccinia Venus inactive.
`CC12CCC(/C(=C/NNc3ccc([N+](=O)[O-])cc3[N+](=O)[O-])C1=O)C2(C)C` (centres undefined) gave Vaccinia mCherry inactive and Vaccinia Venus inactive.
`CC(=O)Nc1nc(-c2cccs2)cs1` gave Cycloheximide cs 23, Vaccinia mCherry inactive, Shiga toxin inh inactive, Marburg entry inh inactive, Lassa entry inh inactive and Vaccinia Venus inactive.
Screening CCOC(=O)C1=C(COC(=O)CCc2ccc(CC)cc2)NC(=O)NC1C (centres undefined) returned Vaccinia mCherry inactive, Marburg entry inh inactive, Lassa entry inh inactive and Vaccinia Venus inactive.
`O=C(NNC(=S)NC(=O)c1ccco1)c1ccc(F)cc1` gave Cycloheximide cs 10 and Shiga toxin inh inactive.
For Cc1ccc(NC(=O)CNCc2ccccc2Cl)cc1S(=O)(=O)N(C)C the results were Cycloheximide cs 40.0, Vaccinia mCherry inactive, Shiga toxin inh 57.7, Marburg entry inh inactive, Lassa entry inh inconclusive and Vaccinia Venus inactive.
Screening Cc1cc(Cl)cc2c(N=Nc3ccccc3C(=O)O)c(O)[nH]c12 returned Cycloheximide cs inactive and Shiga toxin inh inactive.
Screening COc1cccc(-c2nnc(SCC(=O)N3CCCc4ccccc43)o2)c1 returned Cycloheximide cs inactive, Shiga toxin inh 19.4, Marburg entry inh inactive, Lassa entry inh inactive and Vaccinia Venus inactive.
For CCCCN1CC[C@H]2C=CC[C@@H](C(=O)NCc3cccnc3)[C@H]2C1=O the results were Vaccinia mCherry inactive and Vaccinia Venus inactive.
Screening COC(C(=O)N1CCC(n2nccc2NC(=O)C2CC2)CC1)c1ccccc1 (centres undefined) returned Cycloheximide cs 40.8, Vaccinia mCherry inactive, Shiga toxin inh 107.3, Marburg entry inh inactive, Lassa entry inh inactive and Vaccinia Venus inactive.
Screening CC1CCN(C(=O)CSCC(=O)Nc2nc(-c3cccs3)cs2)CC1 returned Cycloheximide cs 10.3, Vaccinia mCherry inactive, Shiga toxin inh 44.9 and Vaccinia Venus inactive.
For Cc1cccc(OCCCC(=O)Nc2ccc(Br)cc2)c1 the results were Cycloheximide cs inactive, Vaccinia mCherry inactive, Shiga toxin inh inactive, Marburg entry inh 11.2µM, Lassa entry inh inactive and Vaccinia Venus inactive.
CCOC(=O)C(=O)/C(C#N)=C/Nc1ccccc1 was read as Cycloheximide cs inactive, Vaccinia mCherry inactive, Shiga toxin inh inactive, Marburg entry inh inactive, Lassa entry inh inactive and Vaccinia Venus inactive.
Screening O=C(Cn1cc(SCc2ccc(Cl)cc2)c2ccccc21)N1CCOCC1 returned Cycloheximide cs 26, Vaccinia mCherry inconclusive, Shiga toxin inh 32, Marburg entry inh inconclusive, Lassa entry inh inactive and Vaccinia Venus inactive.
For OCc1cccc[n+]1Cc1ccccc1 the results were Vaccinia mCherry inactive, Marburg entry inh inconclusive, Lassa entry inh inconclusive and Vaccinia Venus inactive.
For O=C1c2ccccc2NC(c2ccco2)N1/N=C/c1ccco1 (centres undefined) the results were Cycloheximide cs 32, Vaccinia mCherry inactive, Shiga toxin inh inactive, Marburg entry inh inactive, Lassa entry inh inactive and Vaccinia Venus inactive.
COc1ccc(-c2nn(-c3ccccc3)cc2/C=N/Nc2cccc(C(=O)O)c2)cc1 was read as Cycloheximide cs 55.5, Vaccinia mCherry inactive, Shiga toxin inh 107.8, Marburg entry inh inactive, Lassa entry inh inactive and Vaccinia Venus inactive.
For CCOC(=O)C1CCN(C(=O)c2cc3sc(C)cc3n2C)CC1 the results were Vaccinia mCherry inactive, Marburg entry inh inactive and Vaccinia Venus inactive.
